Measurements as given in PubChem BioAssay (Tox21).
Results filed as inconclusive are left out. Entries that show only a call come without a potency. The source made the active and inactive calls. The call rests on the fitted dose curve; in most records, active means well fitted cell-killing curve with a large enough effect in the repeat runs; inconclusive means weak or mixed curves, or effect the other way; inactive means flat fitted curve, though single readings scatter.

Assay: cAMP Responsive Elements (CRE) small molecule agonists, cell-based qHTS assay: qHTS cell viability counter screen (AID 2060914); further: nearly all actives have a fitted effect of over 50% in size
Conditions: CRE-bla HEK293T viability, CellTiter-Glo luminescence, 5 h; series mostly up to 92.4 µM
Summary of the method: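 Luminescence read-out (CellTiter-Glo, 30 min RT) of ATP-based viability in CRE-bla HEK 293T cells, run in the same wells as the β-lactamase reporter assay after 3 h compound treatment at 37 °C.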

Compound | Potency | activity change, negative = cytotoxicity
O=Cc1cccc(Br)c1 | inactive | 
CCc1cccc(CC)c1NC(=O)C(=O)O | inactive | 
c1ccc(C[P+](c2ccccc2)(c2ccccc2)c2ccccc2)cc1 | inactive | 
O=[N+]([O-])c1cc(C2CCCCC2)c(O)c([N+](=O)[O-])c1 | inactive | 
O=CN(CCO)CCO | inactive | 
C=C[Si](OCC)(OCC)OCC | inactive | 
COc1cc(C)c(Cc2cnc(N)nc2N)cc1OC | inactive | 
Cc1ccc2c(c1)CCCN2 | inactive | 
COc1ncnc(NS(=O)(=O)c2ccc(N)cc2)c1OC | inactive | 
NCCc1ccn[nH]1 | inactive | 
O=c1cc(-c2ccccc2)oc2cc(O)cc(O)c12 | inactive | 
CCC(Cl)CCC(Cl)C(Cl)CC(Cl)C(Cl)C(Cl)CCl (stereo not given) | inactive | 
CCCCCCCCCCCCCOS(=O)(=O)O | inactive | 
CCC(C(=O)OCCN1CCOC(c2ccccc2)C1C)c1ccccc1 (stereo not given) | inactive | 
COc1cc(O)c(C(=O)c2ccccc2)cc1S(=O)(=O)O | inactive | 
CN1CCN(C2=Nc3ccccc3Oc3ccc(Cl)cc32)CC1 | inactive | 
O=C(O)CC(=O)O | inactive | 
COc1ccc(C(=O)CC(=O)c2ccc(C(C)(C)C)cc2)cc1 | inactive | 
NC(N)=NS(=O)(=O)c1ccc(N)cc1 | inactive | 
CN1CN(C)CN(C)C1 | inactive | 

Compound | Potency | activity change, negative = cytotoxicity
CC(c1cc2ccccc2s1)N(O)C(N)=O (stereo not given) | inactive | 
O=C(CN1CCN(Cc2ccc3c(c2)OCO3)CC1)N1c2ccccc2Sc2ccccc21 | inactive | 
COc1ccc([C@@H]2Sc3ccccc3NC(=O)[C@@H]2O)cc1 | inactive | 
C[C@]1(Cn2ccnn2)[C@H](C(=O)O)N2C(=O)C[C@H]2S1(=O)=O | inactive | 
O=C(O)c1ccc[n+]([O-])c1 | inactive | 
C#C[C@]1(OC(C)=O)CC[C@H]2[C@@H]3CCC4=C[C@@H](OC(C)=O)CC[C@@H]4[C@H]3CC[C@@]21C | inactive | 
CC(=O)c1ccccc1N | inactive | 
CCO/C=C1\N=C(c2ccccc2)OC1=O | inactive | 
CCCCCCCCCCCCCCCCCl |  | -18.4% [at 18.9 µM] (inactive)
O=C1O[C@H]([C@H](O)CO)C(O)=C1O | inactive | 
CC(C)CC(O)CC(C)C | inactive | 
CC1=CC(=O)NS(=O)(=O)O1 | inactive | 
CCc1cccc(C)c1N | inactive | 
Cc1nn(C)c(Oc2ccccc2)c1/C=N/OCc1ccc(C(=O)OC(C)(C)C)cc1 | inactive | 
O=C(O)c1cc(O)c2ccccc2c1O | inactive | 
COCCOC(=O)c1ccccc1C(=O)OCCOC | inactive | 
O=C1CCCCCCCCCCOCCCCO1 | inactive | 
COc1ccccc1OC(=O)Oc1ccccc1OC | inactive | 
CCCC[N+](C)(CCCC)CCCC | inactive | 
CCN(CC)CCOC(=O)C(Cc1cccc2ccccc12)CC1CCCO1 (stereo not given) | inactive | 
